Compound activity as filed in PubChem.
Luc counter = Counterscreen for Luciferase (Kinase-Glo TM) Inhibition; Luciferin 4-monooxygenase (Photuris pensylvanica), Q27757; Kinase-Glo luciferase, ATP luminescence, 8 min; Potency, µM (titrated, usually from 38.3 µM), without a hit: top-dose activity change, negative = inhibition, usual class: inhibitors; actives 0.28% (n = 200,000); active = well fitted inhibition curve with a large enough effect; inconclusive = small, poorly fitted or top-dose-only effect; note: potency is the fitted concentration of half-maximal effect; nearly all actives have a fitted effect of over 60% in size
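Substrate mix (final 50 mM imidazole pH 7.2, 50 mM KCl, 7 mM MgCl2, 10 uM ATP, 0.01% Tween 20, 0.05% BSA) plus pin-tool compound, then Kinase-Glo detection mix; 8 min ambient, luminescence read.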
PNC assembly inh = High Content Assay for Compounds that inhibit the Assembly of the Perinucleolar Compartment; activity change (PNC), negative = inhibition, % at 10 µM; actives 3.1% (n = 140,000); PC3M PTB-GFP, PNC prevalence imaging, 16 h; hits give low values;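 active = readout at or below -70, meaning at least 70% loss of cells showing the perinucleolar compartment, a nuclear body marking cancer cells; inconclusive = readout between -30 and a set limit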;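 note: plate controls were DMSO wells for no effect and camptothecin positive control wells for full effect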
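Compounds are pinned in duplicate onto adhered PC3M cells stably expressing GFP-tagged PTB and incubated 16 h at 37 C. Cells are then fixed, nuclei stained with Hoechst, and PNC-positive cells counted.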
ALDH1A1 block = qHTS Assay for Inhibitors of Aldehyde Dehydrogenase 1 (ALDH1A1). Aldehyde dehydrogenase 1A1 (Homo sapiens), P00352. actives 7.3% (n = 220,000). Potency, µM (highest dose often 75.3 µM), for the others: at the highest dose activity, negative = inhibition, usual class: inhibitors. AID 1030, 2008. Purified ALDH1A1, NADH fluorescence, propionaldehyde substrate;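 note: potency is the fitted concentration of half-maximal effect; plate controls were no enzyme wells and a reference inhibitor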
Target sequence (P00352 whole entry, looked up): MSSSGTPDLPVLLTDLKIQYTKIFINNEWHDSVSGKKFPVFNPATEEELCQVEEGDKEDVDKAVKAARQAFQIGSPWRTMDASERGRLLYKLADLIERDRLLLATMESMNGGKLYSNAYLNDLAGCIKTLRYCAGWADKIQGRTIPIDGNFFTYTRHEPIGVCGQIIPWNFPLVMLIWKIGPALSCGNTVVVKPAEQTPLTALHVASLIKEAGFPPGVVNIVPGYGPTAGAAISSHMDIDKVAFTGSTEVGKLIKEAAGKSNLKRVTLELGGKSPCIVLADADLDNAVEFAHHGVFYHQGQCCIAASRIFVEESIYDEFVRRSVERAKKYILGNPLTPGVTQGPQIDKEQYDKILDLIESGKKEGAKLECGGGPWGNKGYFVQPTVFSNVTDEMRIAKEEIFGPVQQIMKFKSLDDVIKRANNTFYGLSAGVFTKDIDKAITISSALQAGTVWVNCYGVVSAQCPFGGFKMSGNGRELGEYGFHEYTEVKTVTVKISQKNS
HPGD inh = qHTS Assay for Inhibitors of HPGD (15-Hydroxyprostaglandin Dehydrogenase) | 15-hydroxyprostaglandin dehydrogenase [NAD(+)] (Homo sapiens), P15428 | purified HPGD, NADH fluorescence kinetic, PGE2 substrate | Potency, µM, for inactives: top-dose activity change, negative = inhibition, hits mostly inhibitors | actives 4.3% (n = 150,000); note: potency is the fitted concentration of half-maximal effect
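20 nM HPGD preincubated 15 min at room temperature with compound in 50 mM Tris-HCl pH 8, 0.01% Tween 20. Started with 1 mM NAD+ and 30 uM prostaglandin E2; NADH fluorescence (360/450 nm) read 5 times over 30-s intervals, last minus first.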
LMNA splice mod = qHTS Assay for Modulators of Lamin A Splicing. actives 0.01% (n = 200,000). Potency, µM (series often up to 46.1 µM), inactives show at the top dose ratio change, negative = inhibition, most hits filed as inhibitors. HeLa LMNA splicing GFP/RFP minigene ratio, 48 h. AID 1487, 2009; active = well fitted inhibition curve with a large enough effect in the signal ratio, with a control signal flat, not every such curve was filed as active; inconclusive = small, poorly fitted or top-dose-only effect, or effect the other way, or a change in a side signal; the % refers to the signal ratio; note: potency is the fitted concentration of half-maximal effect
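S3 HeLa stable clones carrying a lamin A-EGFP splicing minigene plus DsRed2 were seeded at 600 cells/well in Opti-MEM with 2% FBS, pin-dosed and incubated 48 h at 37°C. Acumen cytometry (488 nm) gave the GFP/RFP total-intensity ratio.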
Numbers without * were called inactive; ? = inconclusive; . = no result shown; [ ] = another dose, or the depositor's remark. This is a sample that favours compounds with a hit; in the whole collection about 10% have one here. Unless noted, calls come from the whole dose curve; as a rule, active = well fitted inhibition curve with a large enough effect (not every such curve was filed as active); inconclusive = small, poorly fitted or top-dose-only effect, or another doubt; inactive = no such curve, though single readings can be large or run the other way. Unless noted, % is set by controls: 0 for no effect and ±100 for the full control effect.

SMILES	Luc counter	PNC assembly inh	ALDH1A1 block	HPGD inh	LMNA splice mod
COc1cc(O)oc1C=Nc1ccc(Cl)cc1	-10%	56	?	-13%	-6%
CCC(C)c1ccc(NC(=O)CSc2nncn2N)cc1 (centres undefined)	-1%	-20	?	-16%	-10%
CSc1nnnn1-c1ccc(Cl)cc1	1%	.	4%	.	.
Cc1cc2oc(=O)cc(CN3CCN(Cc4ccccc4)CC3)c2cc1Cl	-3%	?	?	?	?
COC(=O)C1CCN(c2cc(=O)n(C3CCCCC3)c(=O)[nH]2)CC1	0%	-20	?	-3%	9%
CC(C)Oc1ccc(CNC(=O)c2ccc3c(c2)N(C)C(=O)C2CCCCN32)cc1 (centres undefined)	.	.	.	.	-28%[46 µM]
COc1ccc(C2=NOC(CN3C(=O)c4ccccc4S3(=O)=O)C2)cc1 (centres undefined)	-5%	-23	?	25µM*	9%
CCCn1nc(C(=O)OCC(=O)Nc2ncc(Cl)c(C)c2Cl)c2ccccc2c1=O	2%	-113*	?	-2%	-5%
COC(=O)[C@H](Cc1ccccc1)NC(=O)O[C@@H]1C(=O)c2cc(Br)ccc2O[C@H]1c1ccc2c(c1)OCO2	0%	.	?	-8%	.
Cc1noc2ncnc(N3CCCC(C(=O)Nc4cccc(C(F)(F)F)c4)C3)c12 (centres undefined)	.	.	.	.	1%[46 µM]
O=C(NNS(=O)(=O)c1ccc([N+](=O)[O-])cc1)c1cnn(-c2ccccc2)c1-n1cccc1	1%	-100*	?	-3%	-4%
O=C(CCN1C(=O)C2C3C=CC(C3)C2C1=O)N1CCN(c2ccc([N+](=O)[O-])cc2)CC1 (centres undefined)	2%	.	6.3µM*	.	.
Cc1ccsc1C(=O)N/N=C/c1ccc2c(c1)OCO2	2µM*	77	0%	?	13%
C=C1C(=O)OC2C1CC/C(C)=C/CCC1(C)OC21 (centres undefined)	1%	.	?	-14%	?
CCOC(=O)CSc1nc2cc(C(=O)N3CCC(C(N)=O)CC3)ccc2c(=O)n1-c1ccccc1	-1%	-13	2%	-27%	5%
COc1ccc(-c2nn3c(COc4ccccc4)nnc3s2)cc1OC	1%	?	?	?	3%
COC(=O)c1ccc(C(=S)N2CCCCC2)cc1	-2%	.	-6%	.	13%[46 µM]
Cc1cc2c3c(c1)C(C)CC(C)(C)N3C(=O)C2=O (centres undefined)	-8%	.	0.16µM*	.	4%[46 µM]
Cc1cc(C)n(-c2nc(C)c(C)c(=O)n2CC(=O)Nc2ccc([N+](=O)[O-])cc2)n1	.	.	.	.	-3%[46 µM]
N#CC1=C(SCC(=O)c2ccc(Cl)cc2)NC2=C(C(=O)CCC2)C1c1ccco1 (centres undefined)	-5%	?	28µM*	-20%	1%
CCSc1oc(-c2ccco2)nc1S(=O)(=O)c1ccc(F)cc1	-5%	?	25µM*	?	12%
CCC(=O)N1CCc2cc(S(=O)(=O)NCCC(=O)N3CC=C(c4ccccc4)CC3)ccc21	2%	-14	?	-3%	?
Cc1oc(/N=C/c2cccc3ccccc23)c(C#N)c1C	13%	26	?	-17%	2%
C=C1C(CCl)(CCl)C2(Cl)C(Cl)C(Cl)C1(Cl)C2(Cl)Cl (centres undefined)	.	.	14µM*	-19%	.
COC(=O)c1ccc(C(NC(=O)OCc2ccccc2)/C(=C/[C@@H](C)C(=O)NCc2ccc(OC)c(OC)c2)c2cccnc2)cc1 (some centres undefined)	-3%	.	2%	-5%	.
SMILES	Luc counter	PNC assembly inh	ALDH1A1 block	HPGD inh	LMNA splice mod
C=C1C(C2(C)C=CC(=O)C(C)(C)C2CC(=O)OC)CC[C@@]2(C)C(c3ccoc3)OC(=O)C3OC132 (some centres undefined)	1%	.	0%	-13%	-7%
Cc1onc(-c2ccccc2)c1C(=O)Nc1nnc(COc2ccc(Cl)cc2)s1	2%	?	1.1µM*	2.5µM*	?
COc1ccc(CCNC(=O)c2ccc(N(C)S(=O)(=O)c3ccc(C)cc3)cc2)cc1	-5%	.	17%	.	?
COC(=O)c1cc(OC)c(=O)c2c(OC)c(OC)ccc2c1	-1%	.	3%	-5%	.
CCCCn1c(SCc2cccc([N+](=O)[O-])c2)nc2ccsc2c1=O	-4%	93	?	-7%	?
COC(=O)C(/C=N/OCc1ccc([N+](=O)[O-])cc1)NC(=O)c1cccc(Cl)c1 (centres undefined)	-4%	-98*	1.4µM*	-3%	-5%
Cc1nn(S(=O)(=O)c2ccc(C(C)(C)C)cc2)c(C)c1S(=O)(=O)N1CCCCCC1	.	.	.	.	13%[46 µM]
COc1ccc(NC(=O)/C=C/c2ccc(Br)o2)cn1	.	.	22µM*	.	.
COCCn1nnnc1CN1CCC(NC(=O)c2ccc(Br)cc2)CC1	1%	-100*	5%	-11%	-7%
Cc1ccc(C)c(N2CCN(C(=O)c3ccccc3Br)CC2)c1	1%	-80*	3%	-5%	-3%
Cc1c(Cl)c(C(=O)NC2C3CC4CC(C3)CC2C4)nn1C (centres undefined)	0%	?	?	20µM*	?
CCOC(=O)CSC1=NC(=O)CS1	-9%	?	32µM*	14µM*	?
CC(C)C[C@@H](N)C(=O)O	.	.	7%	.	?
Cc1cn(CC[C@H](N)C(=O)O)c(=O)[nH]c1=O	-2%[7.66 µM]	.	-7%[13.5 µM]	-4%	.
CCOC(=O)/C(C#N)=C1\C=CN(C)C(C)=N1	1%	-100*	-4%	-16%	4%
Cc1cc(OCc2cc3c(cc2Cl)OCO3)c2c(C)cc(=O)oc2c1	.	?	0.18µM*	.	-5%
CCOC(=O)CCN1C(=O)[C@H]2[C@H]3[C@H](O)[C@H](O)C/C(=N/NC(=O)OCc4ccccc4)[C@H]3CC[C@@H]2C1=O	.	.	-3%[13.5 µM]	.	.
Cc1cc(C)c2c(=O)n(CC(=O)NCCCN3CCN(c4ccccc4F)CC3)sc2n1	11µM*	-10	3.5µM*	?	-9%
O=C1C2C3C=CC(C4CC34)C2C(=O)N1Cc1ccco1 (centres undefined)	0%	84	22µM*	-1%	8%
CO[C@@H]1COC(=O)[C@H]2CCCN2C(=O)[C@@H](C)COC(=O)[C@H](COCc2ccccc2)NC(=O)C/C=C\[C@H]1C	.	.	1%[13.5 µM]	.	.
CN(Cc1ccccc1)C(=S)NC(=O)c1ccc(-c2ccccc2)cc1	-1%	?	?	14µM*	-4%
CS(=O)(=O)N(CC(=O)N1CCCCCC1)Cc1ccc(Cl)cc1	19%	-107*	?	-2%	-3%
COC(=O)CC1C(=O)NCCN1C(=O)CSc1nc2ccccc2s1 (centres undefined)	4%	.	18µM*	.	.
Cc1ccccc1CN1C(=O)c2ccccc2S(=O)c2ccc(C(=O)NCc3ccc(Cl)cc3)cc21 (centres undefined)	.	.	.	.	5%[46 µM]
COc1nc(N(c2ccccc2)c2ccccc2)nc(-n2ccnc2)n1	-3%	-29	1.4µM*	-13%	?
O=C1CN(CC(=O)N2CCCCC2)c2ccccc2O1	-4%	22	-10%	8%	?
CN1CCN(C(=O)c2ccc(N3CCCC3=O)cc2)CC1	-1%	39	7%	13µM*	0%
Cc1cc(OCC(=O)Nc2nc3c(s2)CCCC3)cc(C)c1Cl	.	.	.	.	8%[46 µM]
